This is part of a sample that, as a whole, favours compounds with a hit. Of some 83,000 tested, about 20% had one in any assay.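 Note: values are percent growth. 100 is the growth of untreated cells, values between 100 and 0 indicate rising inhibition; between -100 and 0 indicates cell death.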 Activity calls are given as the source filed them. Rule for the calls: active = growth percent below 10; inactive = the rest.
How the values were obtained:
Experiment in all cases: NCI-60 one-dose screen, 48 h (100 = growth as untreated, 0 = no growth, -100 = all killed)
Conditions in all cases: 10 µM unless noted
[1] = system: NCI-H23 lung
[2] = system: NCI-H226 lung
[3] = system: NCI-H322M lung
[4] = system: HOP-62 NSCLC
[5] = system: NCI-H460 lung
[6] = system: HOP-92 NSCLC
[7] = system: NCI-H522 lung
[8] = system: A549/ATCC NSCLC
[9] = system: 786-0 renal
[10] = system: COLO 205 colon
[11] = system: DU-145 prostate
[12] = system: K-562 leukemia
[13] = system: MALME-3M melanoma
[14] = system: MDA-MB-231 breast
[15] = system: RXF 393 renal
[16] = system: SF-268 CNS
[17] = system: SF-295 CNS
[18] = system: SF-539 CNS
[19] = system: UACC-257 melanoma
[20] = system: M14 melanoma

Measured: growth

CC1=C(CNO)C2=C(C)C3(CC3)[C@@](C)(O)C(=O)C2=C1
inactive: [2] 25.3% | [12] 88.4% | [14] 10.3% | [20] 26.8%
active: [1] -24.8% | [3] -15.8% | [4] 1.62% | [5] -0.969% | [6] -19.6% | [7] -7.65% | [8] -7.8% | [9] -17.5% | [10] -20.4% | [11] 4.97% | [13] -62.6% | [15] -70.3% | [16] 0.784% | [17] -4.83% | [18] -35.3% | [19] -24.3%

O=C1C2CC=CCC2C(=O)N1SC(Cl)(Cl)Cl (stereo not given)
active: [7] -57.1%
inactive: [1] 96.7% | [2] 106% | [3] 125% | [4] 95.9% | [5] 103% | [6] 64.7% | [8] 108% | [9] 97.7% | [10] 87.5% | [11] 109% | [12] 45.1% | [13] 81.8% | [14] 103% | [15] 63.6% | [16] 104% | [17] 134% | [18] 91.3% | [19] 105% | [20] 92.1%

C/C(=C\c1ccn(-c2ccccc2N)n1)[C@@H]1C[C@@H]2O[C@]2(C)CCC[C@H](C)[C@H](O)[C@@H](C)C(=O)C(C)(C)[C@@H](O)CC(=O)O1
active: [10] -4.12% | [11] -17.8% | [15] -3.76% | [18] -12% | [20] 2.49%
inactive: [1] 20.4% | [2] 33.8% | [3] 16.6% | [4] 41.7% | [5] 14.9% | [6] 77.4% | [7] 11.7% | [8] 24.8% | [9] 17.8% | [12] 14.6% | [13] 41.7% | [14] 21.9% | [16] 30.3% | [17] 13.8% | [19] 62.3%

O=[N+]([O-])c1cc(I)cc([N+](=O)[O-])c1
inactive: [1] 95.9% | [2] 115% | [3] 111% | [4] 133% | [5] 111% | [6] 131% | [7] 85.5% | [8] 99.5% | [9] 112% | [10] 111% | [11] 105% | [12] 97.9% | [13] 101% | [14] 95.7% | [15] 111% | [16] 94.2% | [17] 110% | [18] 101% | [19] 98% | [20] 98.8%

CC12CCC(O)CC1=CCC1C2CCC2(C)C(O)CCC12 (stereo not given)
inactive: [1] 111% | [2] 90% | [3] 101% | [4] 103% | [5] 101% | [6] 85.4% | [7] 94.8% | [8] 109% | [9] 103% | [10] 106% | [11] 105% | [12] 115% | [13] 102% | [14] 105% | [15] 101% | [16] 102% | [17] 96.2% | [18] 98.9% | [19] 110% | [20] 106%

O=C1NC(=O)C(=Cc2cn(C(=O)c3ccccc3)c3ccccc23)C(=O)N1
inactive: [1] 98% | [2] 92.3% | [3] 95.5% | [4] 93.4% | [5] 97.6% | [6] 71.8% | [7] 85.8% | [8] 101% | [9] 101% | [10] 113% | [11] 113% | [12] 141% | [13] 90.5% | [14] 88.9% | [15] 45% | [16] 102% | [17] 116% | [18] 87.6% | [19] 87% | [20] 95.3%

CC[C@H](C)[C@H](NC(=O)C12CC(NC(C)=O)(C1)C2)C(=O)N(C)[C@H](C[C@@H](OC(C)=O)c1nc(C(=O)N[C@@H](Cc2ccccc2)C[C@H](C)C(=O)OC)cs1)C(C)C
inactive: [1] 30.9% | [2] 19.9% | [3] 51.3% | [4] 20.3% | [6] 19.9% | [8] 22.6% | [9] 16% | [12] 11.5% | [13] 51.8% | [14] 28.5% | [15] 43.9% | [16] 27.2% | [17] 18.7% | [19] 49.6%
active: [5] 3.12% | [7] 1.64% | [10] -31.5% | [11] 0.412% | [18] 1.61% | [20] 2.48%

COC(=O)[C@H](Cc1ccccc1)NNC(=O)c1csc([C@@H](C[C@H](C(C)C)N(C)C(=O)[C@@H](NC(=O)[C@H]2CCCCN2C)C2CC2)OC(C)=O)n1
inactive: [1] 29.2% | [2] 36.5% | [3] 46.7% | [8] 15.3% | [9] 11.9% | [13] 71% | [15] 76.4% | [16] 22.5% | [19] 58%
active: [4] 8.12% | [5] 3.02% | [6] 3.84% | [7] -19.2% | [10] -60.3% | [11] 6.55% | [12] 1.75% | [14] 3.27% | [17] -5.26% | [18] -15.4% | [20] 2.43%

O=C1CNC(c2ccccc2)c2cc(Cl)ccc2N1 (stereo not given)
inactive: [1] 93.7% | [2] 89.6% | [3] 95.5% | [4] 92% | [5] 110% | [6] 107% | [7] 69.3% | [8] 95% | [9] 109% | [10] 116% | [11] 100% | [12] 93.8% | [13] 90.6% | [14] 94.9% | [15] 99.2% | [16] 98.7% | [17] 103% | [18] 104% | [19] 94.9% | [20] 99.4%

CCCCN1CCCC[C@@H]1C(=O)N[C@H](C(=O)N(C)[C@H](C[C@@H](OC(C)=O)c1nc(C(=O)NC2CCC(C(=O)OC)CC2)cs1)C(C)C)C(C)C (stereo not given in full)
inactive: [1] 48.4% | [2] 71.8% | [3] 40.5% | [4] 23% | [6] 37% | [8] 24.2% | [9] 36.7% | [13] 43.8% | [14] 45.7% | [15] 18.3% | [16] 48.8% | [17] 18.6% | [19] 59.4%
active: [5] 9.59% | [7] -11.8% | [10] 7.59% | [11] 9.02% | [12] 9.52% | [18] -5.06% | [20] -2.18%

COc1ccc(-n2c(C)nc3cc(OC)c(OC)cc3c2=O)cc1OC
inactive: [1] 101% | [2] 99.1% | [3] 97% | [4] 102% | [5] 106% | [6] 103% | [7] 101% | [8] 98% | [9] 102% | [10] 99.5% | [11] 105% | [12] 104% | [13] 62.3% | [14] 116% | [15] 118% | [16] 97.2% | [17] 100% | [18] 96.2% | [19] 102% | [20] 106%

C=CC1=C[C@@H]2[C@@H]3O[C@]4(CC[C@H](O4)[C@@H](C)C[C@@H](O)C3=O)C[C@H](O)C3=NCC[C@@]32CC1
active: [1] -34.6% | [2] -29.2% | [3] -23.4% | [4] -20.3% | [5] -28.9% | [6] -22.3% | [7] -33.5% | [8] -3.33% | [9] -28.3% | [10] -25.6% | [11] -26.7% | [12] 5.48% | [13] -82.2% | [14] -29.2% | [15] -67.3% | [16] -35.8% | [17] -35.9% | [18] -43.6% | [19] -31.5% | [20] -79%

CN1CCCCC1C(C)(O)c1ccccc1 (stereo not given)
inactive: [1] 106% | [2] 99.7% | [3] 101% | [4] 92.9% | [5] 107% | [6] 98.6% | [7] 89.9% | [8] 92% | [9] 95.1% | [10] 114% | [11] 111% | [12] 114% | [13] 97.6% | [14] 112% | [15] 116% | [16] 101% | [17] 96.2% | [18] 93.6% | [19] 96.5% | [20] 92.9%

COC(=O)[C@@H](C)C[C@H](Cc1ccccc1)NC(=O)c1nc([C@@H](C[C@H](C(C)C)N(C)C(=O)[C@@H](NC(=O)[C@H]2C[C@H](O)CCN2C)C(C)C)OC(C)=O)sc1C(C)C
active: [2] -35.5% | [4] 1.87% | [5] 2.31% | [7] -21.9% | [9] 3.94% | [10] -65.9% | [11] -4.78% | [12] 5.9% | [14] 3.71% | [17] -16.8% | [18] -36.9% | [20] -22.4%
inactive: [1] 23.8% | [3] 26.5% | [6] 25% | [8] 10.7% | [13] 28.4% | [15] 18.9% | [16] 13.8% | [19] 66.1%

COc1cccc2c1c(C(=O)C(=O)Nc1cc(C)no1)cn2Cc1ccc(F)cc1
inactive: [1] 78.8% | [2] 75.5% | [3] 94.7% | [4] 64.1% | [5] 71.3% | [6] 57.4% | [7] 72.5% | [8] 91.9% | [9] 64.1% | [10] 95.4% | [11] 74.2% | [12] 13.4% | [13] 69.3% | [14] 77.5% | [15] 77.4% | [16] 64.3% | [17] 73.6% | [18] 67.2% | [19] 81.4% | [20] 45.7%

Source: PubChem BioAssay (NCI)
